# The supplement of paper PMC4022240
# ± gives the standard deviation.
# T1: HaloTag-ATRX ADD domain (163-292)
# T1 chain: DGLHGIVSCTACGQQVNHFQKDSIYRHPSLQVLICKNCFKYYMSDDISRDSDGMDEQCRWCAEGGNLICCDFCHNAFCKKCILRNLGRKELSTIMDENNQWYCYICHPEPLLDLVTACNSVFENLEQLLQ
# Legend:
# Assay in all cases: peptide microarray binding signal (635 nm), min-max normalized on array (fraction of array maximum); higher = stronger binding
# [1] = biological target: T1, HaloTag-ATRX ADD domain (163-292)
# Method in brief: (§1)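 Two probe formats were used for 1 h at 4°C: biotin-labelled HaloTag reader fusions (10 nM to 1 μM) with streptavidin-Alexa Fluor 647, and rabbit histone antibodies (1:10,000 to 1:2,000) with anti-rabbit Alexa 647. Both were applied to nitrocellulose arrays of histone 13-mer peptide–cellulose conjugates printed in triplicate with a Cy3 tracer and blocked overnight at 4°C. Signal was read at 635 nm and misprints at 532 nm on an Axon GenePix 4000B. Binding signal is expressed as the triplicate-spot mean intensity, min-max scaled for each library.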
# [2] = biological target: HaloTag-ING2 PHD (mouse Ing2 200-280)
# Method in brief: as §1
# [3] = biological target: anti-H3K4me3 antibody ab8580
# Method in brief: as §1
# [4] = biological target: anti-H3K9me3 antibody ab8898
# Method in brief: as §1
# [5] = peptide region: H3 5-17, peptide modifications: H3K9ac H3K14me1, binder concentration: 1:2,000 dilution
# [6] = peptide region: H3 5-17, peptide modifications: H3K9ac H3K14me1, binder concentration: 1:10,000 dilution
# [7] = peptide region: H3 1-13, peptide modifications: H3T6ph H3K9me3, binder concentration: 1:2,000 dilution
# [8] = peptide region: H3 1-13, peptide modifications: H3T6ph H3K9me3, binder concentration: 1:10,000 dilution
# [9] = peptide region: H3 1-13, peptide modifications: H3T6ph H3R8me1, binder concentration: 1:2,000 dilution
# [10] = peptide region: H3 1-13, peptide modifications: H3T6ph H3R8me1, binder concentration: 1:10,000 dilution
# [11] = peptide region: H3 1-13, peptide modifications: H3T6ph, binder concentration: 1:2,000 dilution
# [12] = peptide region: H3 1-13, peptide modifications: H3T6ph, binder concentration: 1:10,000 dilution
# [13] = peptide region: H3 1-13, peptide modifications: H3T6ph H3K9me2, binder concentration: 1:2,000 dilution
# [14] = peptide region: H3 1-13, peptide modifications: H3T6ph H3K9me2, binder concentration: 1:10,000 dilution
# [15] = peptide region: H3 1-13, peptide modifications: H3T6ph H3K9me1, binder concentration: 1:2,000 dilution
# [16] = peptide region: H3 1-13, peptide modifications: H3T6ph H3K9me1, binder concentration: 1:10,000 dilution
# [17] = peptide region: H3 1-13, peptide modifications: H3T6ph H3K9ac, binder concentration: 1:2,000 dilution
# [18] = peptide region: H3 1-13, peptide modifications: H3T6ph H3K9ac, binder concentration: 1:10,000 dilution
# [19] = peptide region: H3 1-13, peptide modifications: H3T6ph H3R8me2a, binder concentration: 1:2,000 dilution
# [20] = peptide region: H3 1-13, peptide modifications: H3T6ph H3R8me2a, binder concentration: 1:10,000 dilution
# [21] = peptide region: H3 1-13, peptide modifications: H3T6ph H3R8cit, binder concentration: 1:2,000 dilution
# [22] = peptide region: H3 1-13, peptide modifications: H3T6ph H3R8cit, binder concentration: 1:10,000 dilution
# [23] = peptide region: H3 1-13, peptide modifications: H3T3ph H3K4me3, binder concentration: 1:2,000 dilution
# [24] = peptide region: H3 1-13, peptide modifications: H3T3ph H3K4me3, binder concentration: 1:10,000 dilution
binder,measurement,setting,value
QTARKSTGGKAPR [H3 5-17 Q T A R Kac S T G G Kme A P R],peptide microarray binding signal,"[1]; peptide region: H3 5-17, peptide modifications: H3K9ac H3K14me1, binder concentration: 50 nM",0.00746 ± 0.00018
same,peptide microarray binding signal,"[1]; peptide region: H3 5-17, peptide modifications: H3K9ac H3K14me1, binder concentration: 500 nM",0.024 ± 0.0017
same,peptide microarray binding signal,"[2]; peptide region: H3 5-17, peptide modifications: H3K9ac H3K14me1, binder concentration: 10 nM",0.023 ± 0.0062
same,peptide microarray binding signal,"[2]; peptide region: H3 5-17, peptide modifications: H3K9ac H3K14me1, binder concentration: 100 nM",0.0497 ± 0.004
same,peptide microarray binding signal,[3]; [5],0.00345 ± 0.00048
same,peptide microarray binding signal,[3]; [6],0.00205 ± 3.8e-05
same,peptide microarray binding signal,[4]; [5],0.0192 ± 0.002
same,peptide microarray binding signal,[4]; [6],0.00882 ± 0.00058
ARTKQTARKSTGG [H3 1-13 A R T K Q Tph A R Kme3 S T G G],peptide microarray binding signal,"[1]; peptide region: H3 1-13, peptide modifications: H3T6ph H3K9me3, binder concentration: 50 nM",0.007335 ± 6.2e-05
same,peptide microarray binding signal,"[1]; peptide region: H3 1-13, peptide modifications: H3T6ph H3K9me3, binder concentration: 500 nM",0.01343 ± 9.1e-05
same,peptide microarray binding signal,"[2]; peptide region: H3 1-13, peptide modifications: H3T6ph H3K9me3, binder concentration: 10 nM",0.0229 ± 0.0005
same,peptide microarray binding signal,"[2]; peptide region: H3 1-13, peptide modifications: H3T6ph H3K9me3, binder concentration: 100 nM",0.0339 ± 0.003
same,peptide microarray binding signal,[3]; [7],0.0494 ± 0.0093
same,peptide microarray binding signal,[3]; [8],0.0422 ± 0.0078
same,peptide microarray binding signal,[4]; [7],0.269 ± 0.024
same,peptide microarray binding signal,[4]; [8],0.17 ± 0.021
ARTKQTARKSTGG [H3 1-13 A R T K Q Tph A Rme K S T G G],peptide microarray binding signal,"[1]; peptide region: H3 1-13, peptide modifications: H3T6ph H3R8me1, binder concentration: 50 nM",0.00476 ± 9.2e-05
same,peptide microarray binding signal,"[1]; peptide region: H3 1-13, peptide modifications: H3T6ph H3R8me1, binder concentration: 500 nM",0.022 ± 0.0012
same,peptide microarray binding signal,"[2]; peptide region: H3 1-13, peptide modifications: H3T6ph H3R8me1, binder concentration: 10 nM",0.00507 ± 0.0011
same,peptide microarray binding signal,"[2]; peptide region: H3 1-13, peptide modifications: H3T6ph H3R8me1, binder concentration: 100 nM",0.0331 ± 0.012
same,peptide microarray binding signal,[3]; [9],0.00111 ± 7.2e-05
same,peptide microarray binding signal,[3]; [10],0.00148 ± 0.0001
same,peptide microarray binding signal,[4]; [9],0.00234 ± 0.00042
same,peptide microarray binding signal,[4]; [10],0.00213 ± 7.1e-05
ARTKQTARKSTGG [H3 1-13 A R T K Q Tph A R K S T G G],peptide microarray binding signal,"[1]; peptide region: H3 1-13, peptide modifications: H3T6ph, binder concentration: 50 nM",0.004044 ± 1.6e-05
same,peptide microarray binding signal,"[1]; peptide region: H3 1-13, peptide modifications: H3T6ph, binder concentration: 500 nM",0.009 ± 0.00047
same,peptide microarray binding signal,"[2]; peptide region: H3 1-13, peptide modifications: H3T6ph, binder concentration: 10 nM",0.0046 ± 0.00047
same,peptide microarray binding signal,"[2]; peptide region: H3 1-13, peptide modifications: H3T6ph, binder concentration: 100 nM",0.0195 ± 0.002
same,peptide microarray binding signal,[3]; [11],0.000793 ± 7.5e-05
same,peptide microarray binding signal,[3]; [12],0.000285 ± 3.1e-06
same,peptide microarray binding signal,[4]; [11],0.000755 ± 2.9e-05
same,peptide microarray binding signal,[4]; [12],0.000288
ARTKQTARKSTGG [H3 1-13 A R T K Q Tph A R Kme2 S T G G],peptide microarray binding signal,"[1]; peptide region: H3 1-13, peptide modifications: H3T6ph H3K9me2, binder concentration: 50 nM",0.00674 ± 3.8e-05
same,peptide microarray binding signal,"[1]; peptide region: H3 1-13, peptide modifications: H3T6ph H3K9me2, binder concentration: 500 nM",0.0151 ± 0.00044
same,peptide microarray binding signal,"[2]; peptide region: H3 1-13, peptide modifications: H3T6ph H3K9me2, binder concentration: 10 nM",0.0226 ± 0.0028
same,peptide microarray binding signal,"[2]; peptide region: H3 1-13, peptide modifications: H3T6ph H3K9me2, binder concentration: 100 nM",0.0292 ± 0.0053
same,peptide microarray binding signal,[3]; [13],0.00732 ± 0.0017
same,peptide microarray binding signal,[3]; [14],0.0124 ± 0.0021
same,peptide microarray binding signal,[4]; [13],0.0419 ± 0.0095
same,peptide microarray binding signal,[4]; [14],0.0174 ± 0.00085
ARTKQTARKSTGG [H3 1-13 A R T K Q Tph A R Kme S T G G],peptide microarray binding signal,"[1]; peptide region: H3 1-13, peptide modifications: H3T6ph H3K9me1, binder concentration: 50 nM",0.00721 ± 0.00059
same,peptide microarray binding signal,"[1]; peptide region: H3 1-13, peptide modifications: H3T6ph H3K9me1, binder concentration: 500 nM",0.0115 ± 0.00096
same,peptide microarray binding signal,"[2]; peptide region: H3 1-13, peptide modifications: H3T6ph H3K9me1, binder concentration: 10 nM",0.0206 ± 0.0028
same,peptide microarray binding signal,"[2]; peptide region: H3 1-13, peptide modifications: H3T6ph H3K9me1, binder concentration: 100 nM",0.0319 ± 0.0032
same,peptide microarray binding signal,[3]; [15],0.00568 ± 0.0013
same,peptide microarray binding signal,[3]; [16],0.0686 ± 0.046
same,peptide microarray binding signal,[4]; [15],0.00584 ± 0.00057
same,peptide microarray binding signal,[4]; [16],0.00582 ± 0.00014
ARTKQTARKSTGG [H3 1-13 A R T K Q Tph A R Kac S T G G],peptide microarray binding signal,"[1]; peptide region: H3 1-13, peptide modifications: H3T6ph H3K9ac, binder concentration: 50 nM",0.00724 ± 0.00023
same,peptide microarray binding signal,"[1]; peptide region: H3 1-13, peptide modifications: H3T6ph H3K9ac, binder concentration: 500 nM",0.0156 ± 0.0012
same,peptide microarray binding signal,"[2]; peptide region: H3 1-13, peptide modifications: H3T6ph H3K9ac, binder concentration: 10 nM",0.0307 ± 0.002
same,peptide microarray binding signal,"[2]; peptide region: H3 1-13, peptide modifications: H3T6ph H3K9ac, binder concentration: 100 nM",0.0441 ± 0.0085
same,peptide microarray binding signal,[3]; [17],0.00995 ± 0.00061
same,peptide microarray binding signal,[3]; [18],0.00622 ± 0.00014
same,peptide microarray binding signal,[4]; [17],0.00527 ± 0.00089
same,peptide microarray binding signal,[4]; [18],0.00294 ± 0.00011
ARTKQTARKSTGG [H3 1-13 A R T K Q Tph A Rme2a K S T G G],peptide microarray binding signal,"[1]; peptide region: H3 1-13, peptide modifications: H3T6ph H3R8me2a, binder concentration: 50 nM",0.00677 ± 0.00082
same,peptide microarray binding signal,"[1]; peptide region: H3 1-13, peptide modifications: H3T6ph H3R8me2a, binder concentration: 500 nM",0.0179 ± 0.002
same,peptide microarray binding signal,"[2]; peptide region: H3 1-13, peptide modifications: H3T6ph H3R8me2a, binder concentration: 10 nM",0.00961 ± 0.00061
same,peptide microarray binding signal,"[2]; peptide region: H3 1-13, peptide modifications: H3T6ph H3R8me2a, binder concentration: 100 nM",0.054 ± 0.0051
same,peptide microarray binding signal,[3]; [19],0.00166 ± 0.00015
same,peptide microarray binding signal,[3]; [20],0.0012 ± 1.2e-05
same,peptide microarray binding signal,[4]; [19],0.00384 ± 0.00058
same,peptide microarray binding signal,[4]; [20],0.00185 ± 6.1e-05
ARTKQTARKSTGG [H3 1-13 A R T K Q Tph A Rcit K S T G G],peptide microarray binding signal,"[1]; peptide region: H3 1-13, peptide modifications: H3T6ph H3R8cit, binder concentration: 50 nM",0.00461 ± 9.2e-05
same,peptide microarray binding signal,"[1]; peptide region: H3 1-13, peptide modifications: H3T6ph H3R8cit, binder concentration: 500 nM",0.00667 ± 0.00019
same,peptide microarray binding signal,"[2]; peptide region: H3 1-13, peptide modifications: H3T6ph H3R8cit, binder concentration: 10 nM",0.004536 ± 4e-05
same,peptide microarray binding signal,"[2]; peptide region: H3 1-13, peptide modifications: H3T6ph H3R8cit, binder concentration: 100 nM",0.00652 ± 0.00029
same,peptide microarray binding signal,[3]; [21],0.000396
same,peptide microarray binding signal,[3]; [22],0.000114 ± 1.3e-06
same,peptide microarray binding signal,[4]; [21],0.000332 ± 8.8e-06
same,peptide microarray binding signal,[4]; [22],0.000807 ± 2.5e-05
ARTKQTARKSTGG [H3 1-13 A R Tph Kme3 Q T A R K S T G G],peptide microarray binding signal,"[1]; peptide region: H3 1-13, peptide modifications: H3T3ph H3K4me3, binder concentration: 50 nM",0.00583 ± 0.0002
same,peptide microarray binding signal,"[1]; peptide region: H3 1-13, peptide modifications: H3T3ph H3K4me3, binder concentration: 500 nM",0.0119 ± 0.00039
same,peptide microarray binding signal,"[2]; peptide region: H3 1-13, peptide modifications: H3T3ph H3K4me3, binder concentration: 10 nM",0.0508 ± 0.0034
same,peptide microarray binding signal,"[2]; peptide region: H3 1-13, peptide modifications: H3T3ph H3K4me3, binder concentration: 100 nM",0.103 ± 0.049
same,peptide microarray binding signal,[3]; [23],0.277 ± 0.065
same,peptide microarray binding signal,[3]; [24],0.724 ± 0.2
same,peptide microarray binding signal,[4]; [23],0.055 ± 0.0067
same,peptide microarray binding signal,[4]; [24],0.017 ± 0.00063
